A short description of this experiment: NCI Yeast Anticancer Drug Screen. Data for the rad50EPP+ strain (AID 151).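 Note: 0% = growth of vehicle-treated control cultures.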 The following applies: S. cerevisiae rad50 mutant strain, hits give high values. The procedure:
Growth inhibition of yeast strains with defined genetic alterations is measured as a screen for potential anti-cancer activity. Selected strains with alterations in DNA damage repair or cell cycle control were exposed to compounds and growth inhibition was measured relative to vehicle treated controls. The strain used in this assay is rad50EPP+

The panel holds about 79,000 compounds, 15% with a hit somewhere; the sample as a whole holds those more often. Values without a mark were called inactive. Active and inactive are the calls of the source. Cut-off read from the data, not from the text of the source: active = growth inhibition above about 70%; inactive = the rest.

Regarding `O/N=C\c1c(O)ccc2ccccc12`, the growth inhibition reads like this: (at 1.2 µM) 2%; (at 3.7 µM) 10%; (at 11.0 µM) 19%; (at 33.0 µM) 54%; (at 100.0 µM) 74% (active).

Consider `Cc1ccc(CC2(OCCN(C)C)CCC(C(C)(C)C)CC2)cc1` (stereo not given), for which the growth inhibition by setting is: (at 1.2 µM) -4%; (at 3.7 µM) -9%; (at 11.0 µM) -3%; (at 33.0 µM) -2%; (at 100.0 µM) 97% (active).

With `CC(=O)OCC(C)Cc1cc2c(cc1Br)OCO2` (stereo not given), the growth inhibition by setting is: (at 1.2 µM) -9%; (at 3.7 µM) -6%; (at 11.0 µM) 16%; (at 33.0 µM) 18%; (at 100.0 µM) 33%.

On to `COc1nc2c(c(=O)n1C)N=C(c1ccccc1)[C@H](C(CC(=O)c1ccccc1)c1ccccc1)C(c1ccccc1)N2` (stereo not given in full), for which the growth inhibition is -16% (at 1.2 µM); -30% (at 3.7 µM); -46% (at 11.0 µM); -17% (at 33.0 µM); -35% (at 100.0 µM).

On to `CC1=C(C(=O)NCc2ccccc2)C(c2ccccc2)C(C(=O)NCc2ccccc2)=C(C)N1`, for which the growth inhibition was -3% (at 1.2 µM); -1% (at 3.7 µM); 3% (at 11.0 µM); 3% (at 33.0 µM); 0% (at 100.0 µM).

Regarding `Cc1cc(N(CCOS(C)(=O)=O)CCOS(C)(=O)=O)ccc1C=Nc1ccc(-c2nc(Cc3ccccc3)sc2C)cc1`, the growth inhibition is, setting by setting: (at 1.2 µM) 1%; (at 3.7 µM) -19%; (at 11.0 µM) 10%; (at 33.0 µM) 37%; (at 100.0 µM) 92% (active).

In the case of `COc1oc(C(=O)NC2CCCCC2)c(-c2ccc(Cl)cc2)c1S(=O)(=O)c1ccccc1`, the growth inhibition is, setting by setting: (at 1.2 µM) -22%; (at 3.7 µM) -19%; (at 11.0 µM) -18%; (at 33.0 µM) -5%; (at 100.0 µM) -11%.

Regarding `OC1(c2ccccc2)CCCc2ccc(Cl)cc21` (stereo not given), the growth inhibition was 3% (at 1.2 µM); 7% (at 3.7 µM); 13% (at 11.0 µM); 20% (at 33.0 µM); 74% (active) (at 100.0 µM).

Source of the values: PubChem BioAssay (NCI).
